ARNT-TACC3 inh = disruptors of ARNT/TACC3 protein interaction, primary screen, biochemical, AlphaScreen, single concentration | Transforming acidic coiled-coil-containing protein 3 (Homo sapiens), Q9Y6A5 | AlphaScreen His-ARNT PAS-B/GST-TACC3 binding, luminescence; TACC3 fragment carries E629A point mutation | inhibition, % at 9.99 µM | 0.66% of 390,000 active;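 active = mean inhibition of replicates at least 50% and at least half of replicates each reaching 50%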;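 note: 0% = complete ARNT plus TACC3 wells and 100% = ARNT alone without TACC3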
SUMO Mot1 rescue = yeast Mot1-301 growth rescue at high temperature, primary screen, SUMOylation pathway inhibitor project, S. cerevisiae, ATP luminescence, 38.5C | growth rescue, % at 18.8 µM | 1% of 320,000 active | S. cerevisiae Mot1-301 growth rescue; percent above DMSO median, 100 means doubled;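 active = every valid replicate shows activation above 250% relative to neutral control wells; inactive = the rest, any valid replicate at or below 250%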;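 note: OY570 slx delta 5 strain wells were the positive control but not used for scaling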
A1 inh = caspase 3/7 activation in MEF A1-2A-BIM cells, primary screen, A1 inhibitor project, cell-based, luminescence, HTS. Caspase-Glo 3/7 luminescence, 3 h; percent of clofoctol response, vehicle zero. caspase activation, % (test concentration not listed). 0.066% of 330,000 active;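 active = over half of replicate activation scores above 10%, or exactly half above 10 with the replicate mean above 10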
AI-2 QS modul = Vibrio harveyi AI-2 quorum sensing modulators, primary screen, JMH597 strain, luminescence/OD600 ratio | Vibrio harveyi JMH597 AI-2 luminescence/OD600 ratio, 9 h; active compounds read low; strain lacks LuxN and CqsS sensors; 0 = neutral-control median | activity change, % at 7.5 µM | 0.4% of 300,000 active | AID 2094, 2009; in the data active = activity change below about -75%, passing the limit was not always enough;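 note: luminescence divided by OD600 gain over 9 h not by final OD600 alone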
aDG glyco up = activators of alpha-DG glycosylation, primary screen, uHTS, Pro5-aDG cells, AlphaScreen | 0.22% of 360,000 active | AID 624168, 2012 | alpha-DG glycosylation AlphaScreen (IIH6); 0% Pro5, 100% B10-LARGE cell signal | activation, % at 10 µM;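 active = activation of at least 8% versus controls, or a plate z-score of at least 8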;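 note: Pro5 are CHO cells carrying HIG-tagged alpha-DG that lacks glycosylation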
Mot1 SUMO dose = growth restoration of Mot1-301 yeast on galactose, dose response, SUMO pathway inhibitor project, whole organism, S. cerevisiae, ATP luminescence, cherry-picked samples. shares compounds with SUMO Mot1 rescue. S. cerevisiae Mot1-301 galactose growth, 24 h; -100 = growth of slx-deleted rescue strain. growth activity, percent, % at 42 µM. 2,300 tested, under 10 active. AID 493004, 2010;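 active = Signal drops as the depositor expects, and the fitted half-maximal dose is no more than ten times the top valid tested dose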;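 note: more negative values mean stronger growth rescue toward the control strain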
ARNT Alpha ctr-1 = AlphaScreen signal interference compounds, dose response, artefact control for ARNT-TACC3 interaction inhibitor project, biochemical, luminescence, cherry-pick | AC50, µM (top dose mostly 68 µM), for the others: at the top dose activity change, negative = signal decrease | shares compounds with ARNT-TACC3 inh | 50% of 1,200 active | AID 651705, 2012 | His-ARNT PASB-GST AlphaScreen artifact counter-screen;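 active = every separate test run was called active for a drop in luminescence, with AC50 within twice the top valid dose, actives reach about 71 µM in these data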
ARNT Alpha ctr-2 = AlphaScreen signal interference by compounds, dose response, artefact control for ARNT/TACC3 disruptor project, biochemical, dual-tagged ARNT, dry powder | shares compounds with ARNT-TACC3 inh | Dual-tagged His-ARNT PASB-GST AlphaScreen artifact counter-screen | AC50, µM | 70% of 45 active;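 active = luminescence drop, with half-maximal potency fitted within twice the sample's top valid dose, cut at about 70 µM in these data; inactive = the rest, including signal moving the wrong way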
aDG glyco conf = alpha-DG glycosylation enhancers, retest, confirmation, single concentration, Pro5-aDG cells; shares compounds with aDG glyco up; IIH6 AlphaLISA; scaled to LARGE-overexpressing B10 cells as 100%; activation, % at 10 µM (by protocol); 17% of 600 active;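 active = activation of at least 7% in one or more replicates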;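 note: cells exposed to compound for two days before detection; 0% = DMSO-treated Pro5 cells and 100% = DMSO-treated B10-LARGE cells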
Starred values were filed as active, the others as inactive; i = inactive; / = no result shown; + = active, no number. Rows were chosen to be rich in hits. Some 1.8% of all compounds tested hit in one or more screens of this group.

SMILES	ARNT-TACC3 inh	SUMO Mot1 rescue	A1 inh	AI-2 QS modul	aDG glyco up	Mot1 SUMO dose	others
CN(C)c1ccccc1	/	/	/	/	0	/
Clc1cccc(CNCCc2c[nH]c3ccccc23)c1	52*	20	-1	10	0	/	ARNT Alpha ctr-1=-7%
O=[N+]([O-])c1ccccc1CN1CC=C(c2ccc(F)cc2)CC1	5	+	-1	4	0	1
Oc1ccc(CN2CCC3CCCCC3C2)c2cccnc12 (stereo unspecified)	/	/	/	/	/	/	ARNT Alpha ctr-1=3.3µM*
Oc1cccc2cccnc12	/	-8	0	14	0	/
CCNc1cc(N2CCN(C)CC2)ccc1[N+](=O)[O-]	-1	195	0	22	-1	/
COC(=O)C1=C(c2ccc(C(C)=O)cc2)C[C@@H]2CC[C@H]1N2C(=O)NC1CCCCC1	2	-14	1	/	7.3*	/	aDG glyco conf=-1
O=C(Nc1ccc(Cl)cc1)O/N=C(\c1ccccc1)c1ccccn1	50*	0	0	11	0	/	ARNT Alpha ctr-1=-38%
COc1ccc(S(=O)(=O)NC(CC(=O)N2CCC3(CC2)OCCO3)C(C)C)cc1 (stereo unspecified)	3	-8	1	24	0	/
Cn1cc(C(=O)Cc2ccccc2)c2ccccc21	-7	671*	0	17	0	1
O=C(O)c1cc(Oc2ccc(C(F)(F)F)cc2Cl)ccc1[N+](=O)[O-]	-2	514*	2	21	0	0
CCCNC(=O)Cn1cnc2sc(C(=O)N3CCC4(CC3)OCCO4)c(C)c2c1=O	-8	-3	1	9	14*	/	aDG glyco conf=0
c1ccc(NC2=NCCCS2)cc1	-2	-12	0	0	0	/
O=C(N/N=C/c1c(O)n(CCC2=CCCCC2)c(=O)[nH]c1=O)c1ccccc1	51*	11	0	17	0	/	ARNT Alpha ctr-1=-16%
COc1ccc(N/N=C/c2c(O)n(-c3ccc(C)c(C)c3)c(=O)[nH]c2=O)cc1	29	43	1	6	0	/
CCCC(=O)NC1=C(N2CC2)C(=O)C(NC(=O)CCC)=C(N2CC2)C1=O	31	/	/	/	4	/
Cc1sc(-n2c(C)cc(C=C3C(=O)NC(=O)NC3=O)c2C)c(C#N)c1C	/	486*	0	23	/	0
O=C1NC(=O)C(=Cc2ccc(N3CCOCC3)cc2)C(=O)N1	-13	505*	1	35	0	0
CCCCC(=O)N/N=C/c1c(O)n(CCc2ccccc2)c(=O)[nH]c1=O	/	-17	0	14	0	/
Cc1cc(Oc2cc(NN3CCCCC3)c([N+](=O)[O-])cc2[N+](=O)[O-])ccc1[N+](=O)[O-]	-10	752*	0	15	0	0
CCC(=Nc1ccc(OC)cc1OC)c1c(O)n(C2CCCCC2)c(=O)[nH]c1=O	1	1	0	26	1	/
N#CC1(c2ccccc2)CCN(Cc2ccc(O)c3ncccc23)CC1	/	/	/	/	/	/	ARNT Alpha ctr-1=5.9µM*
CC1CN(c2ccc([N+](=O)[O-])c3cccnc23)CC(C)N1 (stereo unspecified)	59*	7	-1	13	0	/	ARNT Alpha ctr-1=-4%
CCn1nc(-c2cccnc2)nc2c(=O)n(C)c(=O)nc1-2	/	/	/	/	/	/	ARNT Alpha ctr-2=i
Cc1cccc(N=Nc2ccc(N(C)C)cc2)c1	-5	736*	-3	27	0	0
SMILES	ARNT-TACC3 inh	SUMO Mot1 rescue	A1 inh	AI-2 QS modul	aDG glyco up	Mot1 SUMO dose	others
CCN(CCCl)c1cc(CN(C)C)cc(NC(=O)c2ccc(C(=O)Nc3cc(CN(C)C)cc(N(CC)CCCl)c3)cc2)c1	54*	/	/	/	0	/	ARNT Alpha ctr-1=4.3µM*
Cn1c(O)c(C=NC2CCCCC2)c(=O)[nH]c1=S	4	-7	0	10	0	/
Cc1cc(C)n(CCOC(=O)C2C(C=C(Cl)Cl)C2(C)C)n1 (stereo unspecified)	26	905*	0	18	1	0
COC(=O)[C@@H]1[C@@H](CO)[C@@H]2Cn3c(ccc(C4=CCCC4)c3=O)[C@H]1N2CC1CCCCC1	4	/	/	/	/	/
COC(=O)C1CN(C#N)N(c2ccc(Cl)cc2)C12c1ccccc1-c1ccccc12 (stereo unspecified)	/	792*	0	-1	-1	-2
CC(C)(O)/C=C/C(=O)C(C)(O)C1C(O)CC2(C)C3CC=C4C(C=C(O)C(=O)C4(C)C)C3(C)C(=O)CC12C (stereo unspecified)	9	/	/	/	0	/
CC(C)(C)c1nc(NCc2ccc3c(c2)OCO3)c2nnn(Cc3ccccc3Cl)c2n1	-5	-4	0	18	0	/
N#CC1(c2ccccc2)CCN(C2CC(=O)N(c3cccc(F)c3)C2=O)CC1 (stereo unspecified)	5	1	-1	32	0	/
C[n+]1c(-c2ccccc2)cc(CCCCc2cc(-c3ccccc3)[n+](C)c(-c3ccccc3)c2)cc1-c1ccccc1	18	368*	1	13	0	-1
O=C1NCN(c2ccccc2)C12CCN(C(c1cc3ccccc3o1)c1nnnn1Cc1ccccc1)CC2 (stereo unspecified)	/	/	/	/	0	/
O=c1[nH]c(=S)n(C2CC2)c(O)c1C=NCc1ccc(F)cc1	-2	34	-1	21	0	/
CC1CN=C(NCc2ccccc2)S1 (stereo unspecified)	0	679*	0	12	0	0
COc1ccccc1-n1c(O)c(/C=C2\C=Nc3ccccc32)c(=O)[nH]c1=O	-4	562*	0	11	0	0
O=C(N/N=C/c1c(O)n(Cc2ccccc2)c(=O)[nH]c1=O)c1ccncc1	/	-7	0	13	0	/
CN(C=O)CP(=O)(O)CN(C)C=O	-6	570*	0	0	0	0
Cc1[nH]c2ccccc2c1CCNCc1ccco1	4	3	1	-3	1	/
